Measurements published in the OligoGym collection.

The sequences below were run against EFNB2 (assay: pooled miR-30 sensor sort-seq; sequence = guide strand). Settings: shRNA.
Note: reference of the scale not given here.

In order of rising sensor-assay potency score (higher = more potent):
1. TTGATCCAGCAGAACTTGCATC  -0.768
2. TTTATCAACCATATAAACTTTA  -0.264
3. TAAAAAACCAACATTGCTCTAT  0.0453

These sequences were tested against EGFLAM in the same assay as above. Settings: shRNA.

In order of falling sensor-assay potency score (higher = more potent):
1. TTAGATATAGACATCTTCTTGC  0.604
2. ACACATTTGATCTTGATCCTGA  0.527
3. TTGAGGTCCACTTCTTGTCGAA  -0.198
4. TTGATGTGTGATCTCTGGCAGC  -0.345
5. TCTCTGTAGAGCATAACCGTGT  -0.368
6. TAAGCTGCTATGCTCACACGAT  -0.515
7. TTCTTGTCGAAATCTGGCCTGA  -0.665
8. TGAATCACAACACAGTCACTGA  -0.715
9. ATAACAATATCTTCTGAGCAGC  -1.01
10. TAGAGCATAACCGTGTGCCAAC  -1.37
11. TAGTCATTGACACAGAAGCTGT  -1.47
12. ATCTCTGTAGAGCATAACCGTG  -1.58
